Data from article PMC7862700, “An all-to-all approach to the identification of sequence-specific readers for epigenetic DNA modifications on cytosine”.

Legend:
Test in all cases: DAPPL (digital affinity profiling via proximity ligation, sequencing); 10 mM Tris-HCl pH 7.5, 50 mM NaCl, 1 mM DTT, 4% glycerol, room temperature, 30 min; GST-TFs on glutathione beads, 16-mer random dsDNA library, 0.1% formaldehyde crosslink after washing; high values mean tight binding
Conditions in all cases: protein: recombinant; tags: N-terminal GST; dsDNA, one strand shown
[1] = target: T1, FLI1 (Homo sapiens, UniProt Q01543 1-452)
T1 sequence: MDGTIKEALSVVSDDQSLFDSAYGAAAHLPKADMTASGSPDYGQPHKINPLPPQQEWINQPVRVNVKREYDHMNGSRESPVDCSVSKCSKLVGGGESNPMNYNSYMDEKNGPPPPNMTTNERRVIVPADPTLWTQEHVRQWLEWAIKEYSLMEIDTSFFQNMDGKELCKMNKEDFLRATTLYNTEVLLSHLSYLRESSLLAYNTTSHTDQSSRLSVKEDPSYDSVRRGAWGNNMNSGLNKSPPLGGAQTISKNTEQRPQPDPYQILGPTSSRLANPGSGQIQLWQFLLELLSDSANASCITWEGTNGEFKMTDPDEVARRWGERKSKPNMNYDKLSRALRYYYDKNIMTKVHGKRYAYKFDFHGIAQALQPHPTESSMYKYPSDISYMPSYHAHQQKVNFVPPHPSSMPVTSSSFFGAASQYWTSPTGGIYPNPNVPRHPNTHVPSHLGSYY
In short: (§1)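 GST fusions of human transcription factors were expressed in yeast and captured with glutathione beads. Once given DNA barcodes and pooled alongside a tag-only sample, they were incubated for 30 min at room temperature with 200 nmole of a random double-stranded 16-mer DNA library in Tris/NaCl/DTT/glycerol buffer, then washed, crosslinked (0.1% formaldehyde), proximity-ligated, PCR-amplified and sequenced on an Illumina NextSeq500. The binding signal of each hexamer is its read frequency for a factor divided by its frequency for the tag-only sample.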

[2] = target: T2, ELK1 (Homo sapiens, UniProt P19419 1-428)
T2 sequence: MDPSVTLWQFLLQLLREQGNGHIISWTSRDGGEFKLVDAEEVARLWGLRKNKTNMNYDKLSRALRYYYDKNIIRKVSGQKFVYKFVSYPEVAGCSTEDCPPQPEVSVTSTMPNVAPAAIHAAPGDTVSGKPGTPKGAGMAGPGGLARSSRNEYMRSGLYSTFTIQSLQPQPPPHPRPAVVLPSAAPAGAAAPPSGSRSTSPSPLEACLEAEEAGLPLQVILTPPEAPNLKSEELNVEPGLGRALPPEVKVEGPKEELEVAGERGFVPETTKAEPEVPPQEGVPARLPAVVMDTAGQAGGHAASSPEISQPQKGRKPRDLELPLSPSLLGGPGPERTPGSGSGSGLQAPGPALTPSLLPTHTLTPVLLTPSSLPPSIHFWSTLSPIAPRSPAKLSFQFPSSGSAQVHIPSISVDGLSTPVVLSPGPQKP
In short: as §1

[3] = target: T3, GABPA (Homo sapiens, UniProt Q06546 1-454)
T3 sequence: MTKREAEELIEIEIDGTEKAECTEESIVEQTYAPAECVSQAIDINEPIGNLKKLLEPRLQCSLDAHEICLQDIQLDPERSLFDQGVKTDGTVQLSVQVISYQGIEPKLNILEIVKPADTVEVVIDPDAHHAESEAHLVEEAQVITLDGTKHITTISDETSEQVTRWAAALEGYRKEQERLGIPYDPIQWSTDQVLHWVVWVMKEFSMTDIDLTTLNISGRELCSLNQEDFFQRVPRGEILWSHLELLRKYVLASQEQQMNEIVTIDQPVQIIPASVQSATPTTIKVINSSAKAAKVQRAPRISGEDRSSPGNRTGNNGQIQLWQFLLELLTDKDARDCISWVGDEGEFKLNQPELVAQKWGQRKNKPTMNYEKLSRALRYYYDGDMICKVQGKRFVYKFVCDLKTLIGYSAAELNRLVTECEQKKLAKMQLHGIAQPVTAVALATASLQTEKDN
In short: as §1

[4] = target: T4, ERG (Homo sapiens, UniProt P11308 1-479)
T4 sequence: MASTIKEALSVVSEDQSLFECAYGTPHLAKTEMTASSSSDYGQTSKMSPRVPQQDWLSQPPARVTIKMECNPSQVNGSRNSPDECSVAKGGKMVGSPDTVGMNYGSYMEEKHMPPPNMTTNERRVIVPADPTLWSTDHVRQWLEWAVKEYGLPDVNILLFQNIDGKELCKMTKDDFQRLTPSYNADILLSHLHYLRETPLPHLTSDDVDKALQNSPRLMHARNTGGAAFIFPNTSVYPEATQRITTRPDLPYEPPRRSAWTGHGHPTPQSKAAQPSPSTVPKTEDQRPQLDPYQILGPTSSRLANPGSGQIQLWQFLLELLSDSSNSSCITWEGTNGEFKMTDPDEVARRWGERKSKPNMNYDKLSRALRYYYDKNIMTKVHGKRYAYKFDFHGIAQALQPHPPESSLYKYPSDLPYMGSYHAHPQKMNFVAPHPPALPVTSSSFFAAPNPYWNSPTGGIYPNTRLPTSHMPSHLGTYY
In short: as §1

[5] = target: ELF1 (Homo sapiens, UniProt P32519 1-619)
In short: as §1

[6] = target: T5, EHF (Homo sapiens, UniProt Q9NZC4 1-300)
T5 sequence: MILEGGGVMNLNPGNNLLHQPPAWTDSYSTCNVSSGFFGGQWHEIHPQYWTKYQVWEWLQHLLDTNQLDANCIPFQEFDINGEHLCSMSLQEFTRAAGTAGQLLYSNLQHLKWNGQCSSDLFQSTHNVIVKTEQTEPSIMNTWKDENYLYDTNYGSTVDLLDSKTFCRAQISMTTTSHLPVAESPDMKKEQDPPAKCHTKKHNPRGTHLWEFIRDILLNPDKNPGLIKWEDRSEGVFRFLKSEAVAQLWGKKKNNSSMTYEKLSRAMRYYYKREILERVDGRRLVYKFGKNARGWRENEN
In short: as §1

[7] = target: SPI1 (Homo sapiens, UniProt P17947 1-270)
In short: as §1

[8] = target: SPIB (Homo sapiens, UniProt Q01892 1-262)
In short: as §1

[9] = target: T6, ELK3 (Homo sapiens, UniProt P41970 1-407)
T6 sequence: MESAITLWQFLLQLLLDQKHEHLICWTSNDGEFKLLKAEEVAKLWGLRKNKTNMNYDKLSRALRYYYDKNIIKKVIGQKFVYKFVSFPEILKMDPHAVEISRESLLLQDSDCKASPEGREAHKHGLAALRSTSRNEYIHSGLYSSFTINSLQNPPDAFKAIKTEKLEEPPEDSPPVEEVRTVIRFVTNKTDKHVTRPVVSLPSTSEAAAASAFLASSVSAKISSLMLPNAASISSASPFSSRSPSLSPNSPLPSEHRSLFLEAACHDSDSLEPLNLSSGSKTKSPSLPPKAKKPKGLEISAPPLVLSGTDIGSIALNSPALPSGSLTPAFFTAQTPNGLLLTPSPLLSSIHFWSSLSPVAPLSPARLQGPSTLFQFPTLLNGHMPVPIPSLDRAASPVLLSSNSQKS
In short: as §1

Chain of SPIB (Q01892 whole entry): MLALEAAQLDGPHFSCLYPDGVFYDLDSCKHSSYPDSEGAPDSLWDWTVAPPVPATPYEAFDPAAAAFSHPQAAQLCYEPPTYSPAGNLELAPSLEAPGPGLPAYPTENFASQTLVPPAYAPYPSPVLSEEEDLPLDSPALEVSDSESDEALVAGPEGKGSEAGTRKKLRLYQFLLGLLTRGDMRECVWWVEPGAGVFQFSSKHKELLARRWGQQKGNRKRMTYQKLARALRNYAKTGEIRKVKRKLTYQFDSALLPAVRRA
Chain of ELF1 (P32519 whole entry): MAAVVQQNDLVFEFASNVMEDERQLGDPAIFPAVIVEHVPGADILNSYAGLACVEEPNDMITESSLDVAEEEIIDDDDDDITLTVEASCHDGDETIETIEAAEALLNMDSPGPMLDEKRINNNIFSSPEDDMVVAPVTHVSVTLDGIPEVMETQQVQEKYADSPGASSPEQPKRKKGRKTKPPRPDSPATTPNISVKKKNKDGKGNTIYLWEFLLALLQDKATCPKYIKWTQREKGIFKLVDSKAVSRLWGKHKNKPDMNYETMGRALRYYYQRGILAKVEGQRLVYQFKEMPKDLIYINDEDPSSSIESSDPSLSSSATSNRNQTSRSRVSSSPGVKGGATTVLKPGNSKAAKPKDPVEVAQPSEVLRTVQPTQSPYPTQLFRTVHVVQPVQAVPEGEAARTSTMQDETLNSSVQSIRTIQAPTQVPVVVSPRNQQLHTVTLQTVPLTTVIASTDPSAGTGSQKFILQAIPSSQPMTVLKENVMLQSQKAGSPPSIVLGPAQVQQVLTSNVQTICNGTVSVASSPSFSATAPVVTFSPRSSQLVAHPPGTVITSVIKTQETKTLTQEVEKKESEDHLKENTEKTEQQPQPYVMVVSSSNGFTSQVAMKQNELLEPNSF

Question: With TCTAAA as the sequence, how does the binding signal [1] read?
Answer: Its binding signal is 1.24 fold enrichment (6-mer frequency, TF over GST control).

Question: And the binding signal [2]?
Answer: Its binding signal is 1.22 fold enrichment (6-mer frequency, TF over GST control).

Question: And the binding signal [3]?
Answer: Its binding signal is 1.26 fold enrichment (6-mer frequency, TF over GST control).

Question: What about the binding signal [4] of the same sequence?
Answer: Its binding signal is 1.24 fold enrichment (6-mer frequency, TF over GST control).

Question: What about the binding signal [5] of the same sequence?
Answer: The binding signal was 1.21 fold enrichment (6-mer frequency, TF over GST control).

Question: What about the binding signal [6] of the same sequence?
Answer: Its binding signal is 1.2 fold enrichment (6-mer frequency, TF over GST control).

Question: What about the binding signal [7] of the same sequence?
Answer: Its binding signal is 1.18 fold enrichment (6-mer frequency, TF over GST control).

Question: What about the binding signal [8] of the same sequence?
Answer: The binding signal was 1.16 fold enrichment (6-mer frequency, TF over GST control).

Question: What about the binding signal [9] of the same sequence?
Answer: Its binding signal is 1.2 fold enrichment (6-mer frequency, TF over GST control).

Question: What does the source list for AAAGAC?
Answer: binding signal [1]: 1.06 fold enrichment (6-mer frequency, TF over GST control); binding signal [2]: 1.07 fold enrichment (6-mer frequency, TF over GST control); binding signal [3]: 1.02 fold enrichment (6-mer frequency, TF over GST control); binding signal [4]: 1.07 fold enrichment (6-mer frequency, TF over GST control); binding signal [5]: 1 fold enrichment (6-mer frequency, TF over GST control); binding signal [6]: 1.05 fold enrichment (6-mer frequency, TF over GST control); binding signal [7]: 1.1 fold enrichment (6-mer frequency, TF over GST control); binding signal [8]: 1.08 fold enrichment (6-mer frequency, TF over GST control); binding signal [9]: 1.02 fold enrichment (6-mer frequency, TF over GST control)

Question: What does the source list for CTTGCC?
Answer: binding signal [1]: 1.29 fold enrichment (6-mer frequency, TF over GST control); binding signal [2]: 1.17 fold enrichment (6-mer frequency, TF over GST control); binding signal [3]: 1.3 fold enrichment (6-mer frequency, TF over GST control); binding signal [4]: 1.24 fold enrichment (6-mer frequency, TF over GST control); binding signal [5]: 1.29 fold enrichment (6-mer frequency, TF over GST control); binding signal [6]: 1.33 fold enrichment (6-mer frequency, TF over GST control); binding signal [7]: 1.38 fold enrichment (6-mer frequency, TF over GST control); binding signal [8]: 1.22 fold enrichment (6-mer frequency, TF over GST control); binding signal [9]: 1.3 fold enrichment (6-mer frequency, TF over GST control)

Question: Which binding signal [1] does the source give for TGACCG here?
Answer: Its binding signal is 1.62 fold enrichment (6-mer frequency, TF over GST control).

Question: And the binding signal [2]?
Answer: The binding signal was 1.48 fold enrichment (6-mer frequency, TF over GST control).

Question: And the binding signal [3]?
Answer: The binding signal was 1.59 fold enrichment (6-mer frequency, TF over GST control).

Question: And the binding signal [4]?
Answer: The binding signal was 1.55 fold enrichment (6-mer frequency, TF over GST control).

Question: What about the binding signal [5] of the same sequence?
Answer: Its binding signal is 1.53 fold enrichment (6-mer frequency, TF over GST control).

Question: What about the binding signal [6] of the same sequence?
Answer: Its binding signal is 1.53 fold enrichment (6-mer frequency, TF over GST control).

Question: What about the binding signal [7] of the same sequence?
Answer: The binding signal was 1.52 fold enrichment (6-mer frequency, TF over GST control).

Question: And the binding signal [8]?
Answer: The binding signal was 1.44 fold enrichment (6-mer frequency, TF over GST control).

Question: And the binding signal [9]?
Answer: Its binding signal is 1.47 fold enrichment (6-mer frequency, TF over GST control).

Question: CCAATC was tested. Which binding signal [1] did it give?
Answer: The binding signal was 1.21 fold enrichment (6-mer frequency, TF over GST control).

Question: What about the binding signal [2] of the same sequence?
Answer: Its binding signal is 1.14 fold enrichment (6-mer frequency, TF over GST control).

Question: And the binding signal [3]?
Answer: The binding signal was 1.2 fold enrichment (6-mer frequency, TF over GST control).

Question: And the binding signal [4]?
Answer: Its binding signal is 1.12 fold enrichment (6-mer frequency, TF over GST control).

Question: What about the binding signal [5] of the same sequence?
Answer: Its binding signal is 1.23 fold enrichment (6-mer frequency, TF over GST control).

Question: And the binding signal [6]?
Answer: Its binding signal is 1 fold enrichment (6-mer frequency, TF over GST control).

Question: And the binding signal [7]?
Answer: The binding signal was 1.14 fold enrichment (6-mer frequency, TF over GST control).

Question: What about the binding signal [8] of the same sequence?
Answer: Its binding signal is 1.1 fold enrichment (6-mer frequency, TF over GST control).

Question: And the binding signal [9]?
Answer: The binding signal was 1.22 fold enrichment (6-mer frequency, TF over GST control).

Question: With TTTGAT as the sequence, how does the binding signal [1] read?
Answer: Its binding signal is 1.37 fold enrichment (6-mer frequency, TF over GST control).

Question: And the binding signal [2]?
Answer: The binding signal was 1.36 fold enrichment (6-mer frequency, TF over GST control).

Question: What about the binding signal [3] of the same sequence?
Answer: Its binding signal is 1.26 fold enrichment (6-mer frequency, TF over GST control).

Question: And the binding signal [4]?
Answer: Its binding signal is 1.3 fold enrichment (6-mer frequency, TF over GST control).

Question: And the binding signal [5]?
Answer: The binding signal was 1.23 fold enrichment (6-mer frequency, TF over GST control).

Question: What about the binding signal [6] of the same sequence?
Answer: The binding signal was 1.25 fold enrichment (6-mer frequency, TF over GST control).

Question: What about the binding signal [7] of the same sequence?
Answer: Its binding signal is 1.22 fold enrichment (6-mer frequency, TF over GST control).

Question: And the binding signal [8]?
Answer: Its binding signal is 1.31 fold enrichment (6-mer frequency, TF over GST control).

Question: What about the binding signal [9] of the same sequence?
Answer: Its binding signal is 1.12 fold enrichment (6-mer frequency, TF over GST control).

Question: For TCCTGC, which binding signal [1] is on record?
Answer: The binding signal was 1.61 fold enrichment (6-mer frequency, TF over GST control).

Question: And the binding signal [2]?
Answer: Its binding signal is 1.8 fold enrichment (6-mer frequency, TF over GST control).

Question: And the binding signal [3]?
Answer: Its binding signal is 1.49 fold enrichment (6-mer frequency, TF over GST control).

Question: What about the binding signal [4] of the same sequence?
Answer: Its binding signal is 1.68 fold enrichment (6-mer frequency, TF over GST control).

Question: What about the binding signal [5] of the same sequence?
Answer: Its binding signal is 1.66 fold enrichment (6-mer frequency, TF over GST control).

Question: What about the binding signal [6] of the same sequence?
Answer: The binding signal was 1.53 fold enrichment (6-mer frequency, TF over GST control).

Question: What about the binding signal [7] of the same sequence?
Answer: The binding signal was 1.67 fold enrichment (6-mer frequency, TF over GST control).

Question: What about the binding signal [8] of the same sequence?
Answer: The binding signal was 1.81 fold enrichment (6-mer frequency, TF over GST control).

Question: And the binding signal [9]?
Answer: Its binding signal is 1.46 fold enrichment (6-mer frequency, TF over GST control).
